What was measured:
[1] = target: Death-associated protein kinase 1 (Homo sapiens) (UniProt P53355); settings: at 10 µM
[2] = target: Death-associated protein kinase 2 (Homo sapiens) (UniProt Q9UIK4); settings: at 1 µM
[3] = target: Death-associated protein kinase 2 (Homo sapiens) (UniProt Q9UIK4); settings: at 10 µM
[4] = target: T1, Serine/threonine-protein kinase DCLK2 (Homo sapiens) (UniProt Q8N568); settings: at 1 µM
T1 sequence (whole entry): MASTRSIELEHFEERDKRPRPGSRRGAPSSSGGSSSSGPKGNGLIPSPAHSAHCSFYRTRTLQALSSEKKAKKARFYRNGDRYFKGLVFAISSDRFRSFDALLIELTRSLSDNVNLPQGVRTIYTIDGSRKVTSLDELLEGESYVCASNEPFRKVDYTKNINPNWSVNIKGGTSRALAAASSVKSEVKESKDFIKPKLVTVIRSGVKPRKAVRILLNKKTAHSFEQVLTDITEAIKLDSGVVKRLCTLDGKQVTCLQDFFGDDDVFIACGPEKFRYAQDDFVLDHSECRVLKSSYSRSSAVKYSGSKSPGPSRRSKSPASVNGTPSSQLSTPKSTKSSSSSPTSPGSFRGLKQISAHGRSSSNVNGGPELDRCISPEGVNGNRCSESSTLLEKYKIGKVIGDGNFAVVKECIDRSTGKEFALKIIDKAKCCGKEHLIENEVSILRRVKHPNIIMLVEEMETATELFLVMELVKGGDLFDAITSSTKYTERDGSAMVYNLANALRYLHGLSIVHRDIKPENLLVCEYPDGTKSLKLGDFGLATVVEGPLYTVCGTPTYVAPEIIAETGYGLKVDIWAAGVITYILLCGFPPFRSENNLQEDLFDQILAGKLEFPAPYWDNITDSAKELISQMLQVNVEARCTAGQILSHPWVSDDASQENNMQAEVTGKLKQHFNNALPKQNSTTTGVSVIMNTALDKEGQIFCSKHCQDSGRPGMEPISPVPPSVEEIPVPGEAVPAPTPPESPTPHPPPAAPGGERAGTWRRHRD

[5] = target: T1, Serine/threonine-protein kinase DCLK2 (Homo sapiens); settings: at 10 µM
[6] = target: T2, Discoidin domain-containing receptor 2 (Homo sapiens) (UniProt Q16832); settings: at 1 µM
T2 sequence (whole entry): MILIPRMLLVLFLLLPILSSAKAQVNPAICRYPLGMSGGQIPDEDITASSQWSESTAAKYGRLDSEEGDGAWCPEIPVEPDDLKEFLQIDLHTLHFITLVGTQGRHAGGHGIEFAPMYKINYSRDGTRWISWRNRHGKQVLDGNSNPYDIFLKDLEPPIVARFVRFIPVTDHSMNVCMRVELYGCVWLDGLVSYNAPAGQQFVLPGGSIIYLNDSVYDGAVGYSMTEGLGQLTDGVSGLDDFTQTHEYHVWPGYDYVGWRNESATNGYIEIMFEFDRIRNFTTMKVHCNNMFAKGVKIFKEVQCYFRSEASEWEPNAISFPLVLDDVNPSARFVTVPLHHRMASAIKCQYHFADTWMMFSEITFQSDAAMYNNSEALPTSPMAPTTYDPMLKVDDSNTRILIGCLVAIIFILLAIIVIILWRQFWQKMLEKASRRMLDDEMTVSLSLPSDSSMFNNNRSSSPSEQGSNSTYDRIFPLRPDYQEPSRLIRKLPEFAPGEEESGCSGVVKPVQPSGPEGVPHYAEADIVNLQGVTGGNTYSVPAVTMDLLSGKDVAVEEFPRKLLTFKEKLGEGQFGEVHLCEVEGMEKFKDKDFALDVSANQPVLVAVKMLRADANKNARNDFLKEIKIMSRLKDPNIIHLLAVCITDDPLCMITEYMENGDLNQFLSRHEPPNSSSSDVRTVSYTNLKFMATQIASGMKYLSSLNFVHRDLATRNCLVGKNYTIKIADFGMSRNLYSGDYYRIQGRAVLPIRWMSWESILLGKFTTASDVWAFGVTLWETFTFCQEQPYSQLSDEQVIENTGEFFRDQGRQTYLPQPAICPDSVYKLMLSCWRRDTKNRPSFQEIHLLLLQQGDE

[7] = target: T2, Discoidin domain-containing receptor 2 (Homo sapiens); settings: at 10 µM
[8] = target: T3, Myotonin-protein kinase (Homo sapiens) (UniProt Q09013); settings: at 1 µM
T3 sequence (whole entry): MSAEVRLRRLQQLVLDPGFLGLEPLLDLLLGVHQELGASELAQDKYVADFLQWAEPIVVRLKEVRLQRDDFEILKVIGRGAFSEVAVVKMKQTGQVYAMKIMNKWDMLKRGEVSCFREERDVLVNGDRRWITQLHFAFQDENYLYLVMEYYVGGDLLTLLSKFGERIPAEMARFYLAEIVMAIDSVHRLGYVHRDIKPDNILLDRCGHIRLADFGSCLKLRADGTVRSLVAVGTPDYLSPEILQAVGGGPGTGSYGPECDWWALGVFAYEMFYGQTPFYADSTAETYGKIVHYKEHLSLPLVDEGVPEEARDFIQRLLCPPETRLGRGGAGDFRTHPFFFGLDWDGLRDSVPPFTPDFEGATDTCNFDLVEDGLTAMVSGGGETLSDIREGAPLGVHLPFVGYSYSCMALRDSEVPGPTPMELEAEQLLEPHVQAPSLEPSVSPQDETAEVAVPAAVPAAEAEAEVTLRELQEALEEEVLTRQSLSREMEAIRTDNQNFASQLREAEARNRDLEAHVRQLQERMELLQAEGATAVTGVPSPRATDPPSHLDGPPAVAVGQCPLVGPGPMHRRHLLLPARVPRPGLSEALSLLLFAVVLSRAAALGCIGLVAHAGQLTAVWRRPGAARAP

[9] = target: T3, Myotonin-protein kinase (Homo sapiens); settings: at 10 µM
[10] = target: T4, Serine/threonine-protein kinase 17A (Homo sapiens) (UniProt Q9UEE5); settings: at 1 µM
T4 sequence (whole entry): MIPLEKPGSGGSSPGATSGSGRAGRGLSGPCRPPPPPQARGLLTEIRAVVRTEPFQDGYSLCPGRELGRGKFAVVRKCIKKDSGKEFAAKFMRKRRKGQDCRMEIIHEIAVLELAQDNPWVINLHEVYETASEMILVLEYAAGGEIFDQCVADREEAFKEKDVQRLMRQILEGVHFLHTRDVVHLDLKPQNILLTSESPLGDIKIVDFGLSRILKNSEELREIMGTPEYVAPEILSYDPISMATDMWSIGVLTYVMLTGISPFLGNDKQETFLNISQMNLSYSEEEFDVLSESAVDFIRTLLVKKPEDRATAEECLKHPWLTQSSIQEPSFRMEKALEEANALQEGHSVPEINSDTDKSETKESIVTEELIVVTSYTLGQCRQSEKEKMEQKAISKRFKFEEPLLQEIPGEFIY

[11] = target: T4, Serine/threonine-protein kinase 17A (Homo sapiens); settings: at 10 µM
[12] = target: T5, Dual specificity tyrosine-phosphorylation-regulated kinase 2 (Homo sapiens) (UniProt Q92630); settings: at 1 µM
T5 sequence (whole entry): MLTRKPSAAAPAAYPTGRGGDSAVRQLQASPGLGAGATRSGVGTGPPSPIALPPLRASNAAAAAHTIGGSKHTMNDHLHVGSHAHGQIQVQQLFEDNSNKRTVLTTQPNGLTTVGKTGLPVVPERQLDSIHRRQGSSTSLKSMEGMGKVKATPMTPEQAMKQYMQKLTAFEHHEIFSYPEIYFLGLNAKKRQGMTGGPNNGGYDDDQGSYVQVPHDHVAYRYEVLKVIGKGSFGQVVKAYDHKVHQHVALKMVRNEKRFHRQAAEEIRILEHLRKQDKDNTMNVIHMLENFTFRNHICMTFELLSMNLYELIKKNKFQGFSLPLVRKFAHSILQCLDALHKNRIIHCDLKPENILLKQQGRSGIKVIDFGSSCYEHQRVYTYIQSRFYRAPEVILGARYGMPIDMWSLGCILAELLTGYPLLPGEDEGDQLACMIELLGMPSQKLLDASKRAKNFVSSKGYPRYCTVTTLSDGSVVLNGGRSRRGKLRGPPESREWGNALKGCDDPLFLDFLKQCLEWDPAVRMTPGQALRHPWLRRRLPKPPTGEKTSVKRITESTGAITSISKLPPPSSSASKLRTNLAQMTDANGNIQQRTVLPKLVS

[13] = target: T5, Dual specificity tyrosine-phosphorylation-regulated kinase 2 (Homo sapiens); settings: at 10 µM
[14] = target: T6, Ephrin type-A receptor 1 (Homo sapiens) (UniProt P21709); settings: at 1 µM
T6 sequence (whole entry): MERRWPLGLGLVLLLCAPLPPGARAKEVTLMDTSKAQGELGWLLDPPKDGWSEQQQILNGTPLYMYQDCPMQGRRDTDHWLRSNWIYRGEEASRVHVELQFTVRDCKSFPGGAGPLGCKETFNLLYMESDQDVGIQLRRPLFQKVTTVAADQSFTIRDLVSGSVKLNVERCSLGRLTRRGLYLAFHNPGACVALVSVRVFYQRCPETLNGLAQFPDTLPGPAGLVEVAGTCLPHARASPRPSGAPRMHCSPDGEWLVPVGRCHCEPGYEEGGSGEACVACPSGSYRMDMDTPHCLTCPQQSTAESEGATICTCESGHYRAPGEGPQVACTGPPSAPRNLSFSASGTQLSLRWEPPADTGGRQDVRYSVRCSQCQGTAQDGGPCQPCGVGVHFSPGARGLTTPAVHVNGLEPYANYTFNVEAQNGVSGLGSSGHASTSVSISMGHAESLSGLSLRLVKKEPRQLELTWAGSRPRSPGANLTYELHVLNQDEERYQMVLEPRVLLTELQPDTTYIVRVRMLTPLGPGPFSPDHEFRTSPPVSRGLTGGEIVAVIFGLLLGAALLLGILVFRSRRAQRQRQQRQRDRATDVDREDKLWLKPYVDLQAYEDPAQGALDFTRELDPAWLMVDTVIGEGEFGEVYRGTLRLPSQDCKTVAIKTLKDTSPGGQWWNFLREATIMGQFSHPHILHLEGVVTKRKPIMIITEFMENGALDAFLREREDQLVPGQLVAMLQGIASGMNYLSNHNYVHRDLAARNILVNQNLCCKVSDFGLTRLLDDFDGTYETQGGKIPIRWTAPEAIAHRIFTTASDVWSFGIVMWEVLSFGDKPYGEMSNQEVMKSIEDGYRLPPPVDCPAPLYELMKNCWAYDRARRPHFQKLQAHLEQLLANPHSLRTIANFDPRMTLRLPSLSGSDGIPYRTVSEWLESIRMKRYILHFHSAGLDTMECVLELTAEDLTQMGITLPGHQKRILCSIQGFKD

[15] = target: T6, Ephrin type-A receptor 1 (Homo sapiens); settings: at 10 µM
[16] = target: Ephrin type-A receptor 2 (Homo sapiens) (UniProt P29317); settings: at 1 µM
[17] = target: Ephrin type-A receptor 2 (Homo sapiens) (UniProt P29317); settings: at 10 µM
[18] = target: T7, Ephrin type-A receptor 3 (Homo sapiens) (UniProt P29320); settings: at 1 µM
T7 sequence (whole entry): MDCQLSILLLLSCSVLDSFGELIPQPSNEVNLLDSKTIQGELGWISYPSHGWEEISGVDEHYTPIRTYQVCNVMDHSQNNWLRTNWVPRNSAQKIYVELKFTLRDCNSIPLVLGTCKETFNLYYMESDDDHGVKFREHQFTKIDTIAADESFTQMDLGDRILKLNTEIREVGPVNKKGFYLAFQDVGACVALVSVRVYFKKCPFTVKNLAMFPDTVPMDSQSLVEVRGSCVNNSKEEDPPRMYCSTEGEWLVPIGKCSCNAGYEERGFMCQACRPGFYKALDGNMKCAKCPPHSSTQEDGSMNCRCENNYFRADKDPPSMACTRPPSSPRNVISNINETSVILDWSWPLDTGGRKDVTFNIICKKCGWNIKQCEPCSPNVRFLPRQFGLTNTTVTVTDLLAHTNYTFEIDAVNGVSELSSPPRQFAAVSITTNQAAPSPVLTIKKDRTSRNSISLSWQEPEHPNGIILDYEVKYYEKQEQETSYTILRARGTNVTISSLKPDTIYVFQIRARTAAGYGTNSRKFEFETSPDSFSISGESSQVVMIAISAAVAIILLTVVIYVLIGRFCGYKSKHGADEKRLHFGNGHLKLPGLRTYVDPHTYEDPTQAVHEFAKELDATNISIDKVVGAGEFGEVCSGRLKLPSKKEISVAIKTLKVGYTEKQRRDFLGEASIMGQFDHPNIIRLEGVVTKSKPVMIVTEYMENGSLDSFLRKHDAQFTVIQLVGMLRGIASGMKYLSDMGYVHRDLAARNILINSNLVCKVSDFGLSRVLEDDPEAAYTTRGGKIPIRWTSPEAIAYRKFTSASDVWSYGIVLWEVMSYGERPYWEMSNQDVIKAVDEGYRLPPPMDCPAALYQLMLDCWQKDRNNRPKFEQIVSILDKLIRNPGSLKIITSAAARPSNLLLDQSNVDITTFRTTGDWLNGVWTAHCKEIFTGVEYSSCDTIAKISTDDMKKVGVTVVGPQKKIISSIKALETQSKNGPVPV

[19] = target: Epidermal growth factor receptor (Homo sapiens) (UniProt P00533); settings: at 1 µM
[20] = target: Epidermal growth factor receptor (Homo sapiens) (UniProt P00533); settings: at 10 µM

Sequence of Death-associated protein kinase 2 (Homo sapiens) (Q9UIK4 whole entry, looked up): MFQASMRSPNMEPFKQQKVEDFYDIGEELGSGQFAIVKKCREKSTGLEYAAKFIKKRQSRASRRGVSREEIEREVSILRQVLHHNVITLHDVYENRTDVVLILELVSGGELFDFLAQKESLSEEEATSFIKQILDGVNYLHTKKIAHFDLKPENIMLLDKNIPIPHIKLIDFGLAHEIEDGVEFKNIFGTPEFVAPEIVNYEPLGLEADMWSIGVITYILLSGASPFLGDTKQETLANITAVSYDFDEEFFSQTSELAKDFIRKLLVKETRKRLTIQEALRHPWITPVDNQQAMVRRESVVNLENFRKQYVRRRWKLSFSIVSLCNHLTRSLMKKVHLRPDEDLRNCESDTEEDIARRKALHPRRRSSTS
Sequence of Death-associated protein kinase 1 (Homo sapiens) (P53355 whole entry, looked up): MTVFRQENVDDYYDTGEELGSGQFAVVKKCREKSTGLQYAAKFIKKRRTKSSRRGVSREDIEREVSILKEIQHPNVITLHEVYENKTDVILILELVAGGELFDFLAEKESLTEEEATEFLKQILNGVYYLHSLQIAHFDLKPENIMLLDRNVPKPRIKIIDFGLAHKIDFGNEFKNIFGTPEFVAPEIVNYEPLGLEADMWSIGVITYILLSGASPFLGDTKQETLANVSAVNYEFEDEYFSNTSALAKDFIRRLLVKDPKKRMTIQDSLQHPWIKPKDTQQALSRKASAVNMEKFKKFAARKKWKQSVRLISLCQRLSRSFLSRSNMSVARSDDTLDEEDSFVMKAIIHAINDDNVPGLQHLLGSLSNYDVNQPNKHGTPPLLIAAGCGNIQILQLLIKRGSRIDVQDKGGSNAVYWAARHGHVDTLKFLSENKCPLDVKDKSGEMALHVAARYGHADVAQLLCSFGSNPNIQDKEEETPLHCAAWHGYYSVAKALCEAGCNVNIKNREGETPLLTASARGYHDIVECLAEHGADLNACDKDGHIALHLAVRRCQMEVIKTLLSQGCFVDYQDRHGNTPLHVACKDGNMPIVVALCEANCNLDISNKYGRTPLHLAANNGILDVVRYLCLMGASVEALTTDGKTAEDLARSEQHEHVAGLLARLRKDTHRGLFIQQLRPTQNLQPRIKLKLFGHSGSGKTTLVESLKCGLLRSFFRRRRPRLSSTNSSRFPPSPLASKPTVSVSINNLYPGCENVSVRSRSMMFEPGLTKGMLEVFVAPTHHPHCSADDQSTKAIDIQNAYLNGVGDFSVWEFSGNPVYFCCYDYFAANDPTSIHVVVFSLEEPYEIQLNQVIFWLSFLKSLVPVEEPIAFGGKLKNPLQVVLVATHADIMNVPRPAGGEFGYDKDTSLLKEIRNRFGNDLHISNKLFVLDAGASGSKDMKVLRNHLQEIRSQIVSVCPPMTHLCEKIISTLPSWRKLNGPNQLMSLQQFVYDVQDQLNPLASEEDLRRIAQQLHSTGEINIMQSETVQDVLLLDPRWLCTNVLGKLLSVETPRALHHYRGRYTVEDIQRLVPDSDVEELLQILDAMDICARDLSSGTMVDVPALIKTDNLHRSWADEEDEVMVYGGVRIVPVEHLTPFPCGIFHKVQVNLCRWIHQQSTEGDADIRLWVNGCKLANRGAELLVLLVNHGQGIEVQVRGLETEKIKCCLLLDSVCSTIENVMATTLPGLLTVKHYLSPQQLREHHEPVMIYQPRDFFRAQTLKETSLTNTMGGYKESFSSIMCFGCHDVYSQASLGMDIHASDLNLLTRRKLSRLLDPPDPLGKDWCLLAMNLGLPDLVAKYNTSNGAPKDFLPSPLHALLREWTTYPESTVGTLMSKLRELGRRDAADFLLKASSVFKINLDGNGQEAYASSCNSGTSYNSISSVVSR
Sequence of Ephrin type-A receptor 2 (Homo sapiens) (P29317 whole entry): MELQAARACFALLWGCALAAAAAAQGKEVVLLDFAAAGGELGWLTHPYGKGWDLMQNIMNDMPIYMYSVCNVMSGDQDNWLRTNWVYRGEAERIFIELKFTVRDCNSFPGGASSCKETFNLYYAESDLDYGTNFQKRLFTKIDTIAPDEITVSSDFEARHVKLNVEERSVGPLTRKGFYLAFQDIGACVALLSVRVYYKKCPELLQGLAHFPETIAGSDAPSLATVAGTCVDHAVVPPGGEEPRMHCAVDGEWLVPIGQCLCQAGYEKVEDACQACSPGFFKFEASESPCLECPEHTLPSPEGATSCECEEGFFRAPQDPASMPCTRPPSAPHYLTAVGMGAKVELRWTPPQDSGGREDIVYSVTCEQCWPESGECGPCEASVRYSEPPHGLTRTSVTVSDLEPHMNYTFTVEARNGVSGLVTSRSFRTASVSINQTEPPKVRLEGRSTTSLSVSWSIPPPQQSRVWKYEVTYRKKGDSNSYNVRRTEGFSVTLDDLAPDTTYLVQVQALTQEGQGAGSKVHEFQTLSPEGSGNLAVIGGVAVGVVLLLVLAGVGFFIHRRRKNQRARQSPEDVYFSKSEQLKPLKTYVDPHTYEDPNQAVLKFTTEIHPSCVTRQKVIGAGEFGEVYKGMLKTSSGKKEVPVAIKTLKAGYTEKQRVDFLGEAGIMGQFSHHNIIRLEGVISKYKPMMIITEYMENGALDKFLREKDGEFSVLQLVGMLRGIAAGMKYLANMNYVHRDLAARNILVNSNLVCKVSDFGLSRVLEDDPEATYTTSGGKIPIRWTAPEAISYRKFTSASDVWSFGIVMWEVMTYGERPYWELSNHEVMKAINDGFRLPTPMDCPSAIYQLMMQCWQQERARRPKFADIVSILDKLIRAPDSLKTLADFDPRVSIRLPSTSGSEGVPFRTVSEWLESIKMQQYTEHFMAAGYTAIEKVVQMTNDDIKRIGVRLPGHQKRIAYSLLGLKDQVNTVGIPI
Sequence of Epidermal growth factor receptor (Homo sapiens) (P00533 whole entry): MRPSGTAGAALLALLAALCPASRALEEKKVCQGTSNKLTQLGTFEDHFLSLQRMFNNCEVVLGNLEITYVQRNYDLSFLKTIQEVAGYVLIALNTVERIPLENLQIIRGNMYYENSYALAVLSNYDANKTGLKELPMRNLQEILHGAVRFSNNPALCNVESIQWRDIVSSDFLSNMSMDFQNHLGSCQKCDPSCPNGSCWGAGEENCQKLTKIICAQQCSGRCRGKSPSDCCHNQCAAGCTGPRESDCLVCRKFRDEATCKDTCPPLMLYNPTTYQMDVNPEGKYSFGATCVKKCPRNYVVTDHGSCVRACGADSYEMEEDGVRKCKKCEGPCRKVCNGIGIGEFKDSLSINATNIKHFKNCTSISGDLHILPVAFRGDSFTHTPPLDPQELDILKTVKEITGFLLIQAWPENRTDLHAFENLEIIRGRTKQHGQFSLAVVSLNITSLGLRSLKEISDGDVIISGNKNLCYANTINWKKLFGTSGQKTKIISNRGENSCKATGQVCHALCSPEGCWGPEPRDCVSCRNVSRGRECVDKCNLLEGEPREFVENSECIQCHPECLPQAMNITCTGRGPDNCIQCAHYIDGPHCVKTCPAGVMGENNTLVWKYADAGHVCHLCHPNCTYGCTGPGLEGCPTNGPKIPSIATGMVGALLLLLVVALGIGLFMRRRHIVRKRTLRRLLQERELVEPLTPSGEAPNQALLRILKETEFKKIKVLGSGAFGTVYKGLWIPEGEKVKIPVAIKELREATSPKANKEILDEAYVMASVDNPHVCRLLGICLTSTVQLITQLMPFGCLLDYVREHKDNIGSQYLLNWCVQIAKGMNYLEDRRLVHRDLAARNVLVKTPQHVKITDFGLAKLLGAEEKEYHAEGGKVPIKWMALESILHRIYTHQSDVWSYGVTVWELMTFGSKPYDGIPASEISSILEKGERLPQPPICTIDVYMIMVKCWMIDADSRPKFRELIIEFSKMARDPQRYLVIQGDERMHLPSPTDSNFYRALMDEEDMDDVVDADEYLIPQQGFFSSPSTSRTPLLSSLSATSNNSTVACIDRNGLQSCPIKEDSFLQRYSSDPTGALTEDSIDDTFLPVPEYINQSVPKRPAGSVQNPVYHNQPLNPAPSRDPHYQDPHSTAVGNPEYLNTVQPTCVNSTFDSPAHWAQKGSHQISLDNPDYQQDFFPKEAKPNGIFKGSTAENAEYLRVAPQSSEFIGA

| Compound | residual activity [1] [%] | residual activity [2] [%] | residual activity [3] [%] | residual activity [4] [%] | residual activity [5] [%] | residual activity [6] [%] | residual activity [7] [%] | residual activity [8] [%] | residual activity [9] [%] | residual activity [10] [%] | residual activity [11] [%] | residual activity [12] [%] | residual activity [13] [%] | residual activity [14] [%] | residual activity [15] [%] | residual activity [16] [%] | residual activity [17] [%] | residual activity [18] [%] | residual activity [19] [%] | residual activity [20] [%] |
| --- | --- | --- | --- | --- | --- | --- | --- | --- | --- | --- | --- | --- | --- | --- | --- | --- | --- | --- | --- | --- |
| CNc1cc2c(Nc3cccc(Br)c3)ncnc2cn1 | 60 | 86 | 69 | 121 | 97 | 84 | 68 | 107 | 113 | 64 | 11 | 90 | 86 | 72 | 59 | 94 | 75 | 93 | – | – |
| O=c1c2ccccc2[nH]c(=S)n1CCN1CCC(=C(c2ccc(F)cc2)c2ccc(F)cc2)CC1 | 62 | 109 | 104 | 91 | 79 | 104 | 87 | 105 | 108 | 71 | 90 | 102 | 96 | 95 | 89 | 116 | 100 | 109 | – | – |
| Cn1cc(/C=C2\C(=O)Nc3ccc(S(N)(=O)=O)cc32)c2ccccc21 | 85 | 92 | 94 | 97 | 77 | 94 | 99 | 80 | 120 | 22 | 3 | 102 | 99 | 89 | 107 | 100 | 72 | 50 | – | – |
| COc1cc2ncnc(Nc3ccc(Oc4ccccc4)cc3)c2cc1OC | 106 | 99 | 118 | 82 | 252 | 113 | 103 | 98 | 139 | 81 | 124 | 99 | 95 | 98 | 81 | 95 | 116 | 98 | -1 | -2 |

— ChEMBL document CHEMBL2218924, “A broad activity screen in support of a chemogenomic map for kinase signalling research and drug discovery” (Biochem J, 2013)
